We go through 40 molecules from PubChem BioAssay AID493168 (National Center for Advancing Translational Sciences (NCATS), 2011).

Inconclusive results are not listed. A number with no mark means an inactive call. Active and inactive are the calls of the source. Calls come from the whole dose curve; as a rule, active = well fitted inhibition curve with a large enough effect; inconclusive = small, poorly fitted or top-dose-only effect, or effect the other way; inactive = flat fitted curve, though single readings scatter.
Potency is the fitted concentration of half-maximal effect.

Sequence of Ubiquitin carboxyl-terminal hydrolase 2 (Homo sapiens) (O75604 whole entry, looked up): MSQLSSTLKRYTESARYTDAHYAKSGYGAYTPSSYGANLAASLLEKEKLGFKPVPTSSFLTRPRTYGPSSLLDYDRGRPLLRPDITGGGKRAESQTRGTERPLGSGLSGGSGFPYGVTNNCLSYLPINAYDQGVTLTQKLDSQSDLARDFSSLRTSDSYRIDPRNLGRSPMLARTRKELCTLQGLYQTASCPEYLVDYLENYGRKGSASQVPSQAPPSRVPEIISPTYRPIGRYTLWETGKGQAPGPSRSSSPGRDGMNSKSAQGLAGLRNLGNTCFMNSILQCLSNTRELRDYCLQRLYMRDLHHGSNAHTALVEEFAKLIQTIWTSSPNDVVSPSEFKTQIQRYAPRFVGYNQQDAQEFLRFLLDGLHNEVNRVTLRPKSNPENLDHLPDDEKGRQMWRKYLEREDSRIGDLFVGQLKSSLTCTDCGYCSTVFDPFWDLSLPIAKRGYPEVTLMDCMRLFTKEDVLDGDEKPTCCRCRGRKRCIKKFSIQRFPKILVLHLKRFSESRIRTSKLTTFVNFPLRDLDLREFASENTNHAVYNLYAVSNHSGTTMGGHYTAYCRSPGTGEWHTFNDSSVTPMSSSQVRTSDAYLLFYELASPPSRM

The assay addresses Ubiquitin carboxyl-terminal hydrolase 2 (Homo sapiens) (UniProt O75604). Kind of assay: Confirmation Assay for Inhibitors of Ubiquitin-specific Protease USP2a Using CHOP2 as the Reporter. Note: nearly all actives have a fitted effect of over 55% in size. The conditions noted are these: USP2 core, Ub-CHOP2 coupled reporter fluorescence; series mostly up to 38.3 µM; activity change, negative = inhibition: at the top concentration. From the text: NIH Molecular Libraries Probe Centers Network [MLPCN] NIH Chemical Genomics Center [NCGC] MLSCN Grant: XO1-MH079852-01 PI Name: Nicholson, Ben. Progenra Inc, Malvern, PA NCGC Assay Overview: Homeostasis of cellular proteins is maintained through a combination of synthesis and degradation. The pathway that accounts for the majority of protein degradation is the ubiquitin-proteasomal pathway. Ubiquitin (Ub) is highly conserved in all cells and the generation of a multi-Ub chain typically targets proteins for degradation by the proteasome. However, ubiquitination is highly reversible and dynamic. Deubiquitination, the reverse process, is catalyzed through the action of enzymes referred to as isopeptidases or deubiquitinating enzymes (DUBs). This group of enzymes is collectively responsible for maintaining adequate pools of free ubiquitin and regulating the ubiquitination status of cellular proteins. The class of DUBs referred to as the ubiquitin-specific proteases (USP) family functions endoproteolytically to cleave Ub chains from a wide range of protein substrates. USP2a deubiquitinates fatty acid synthase (FASN) which has recently been identified as an emerging oncology target. To identify inhibitors of USP2a a cell-free assay was employed. […] The reporter enzyme chosen is an […] called CHOP2, which is activated when the Ub is cleaved by USP2. The free and now activated reporter can subsequently act on its reporter substrate. Thus, this coupled assay gives a fluorescent read-out at excitation/emission wavelengths of 485/531. The assay was developed by Progenra, Inc. and has been licensed for sale by LifeSensors, Inc. as Ub-CHOP2-Reporter-Kit (#PR1101).
NCGC Assay Protocol Summary: The assay buffer, prepared fresh at the day of the assay, contains 20mM Tris-HCl pH 8.0, 2mM CaCl2, 2mM beta-Mercaptoethanol, 0.05% CHAPS. 3ul of 20nM (10nM final) USP2 core, which is stored on ice, is dispensed into a medium-binding black solid Kalypsys 1,536 well plate using the Kalypsys dispenser. The assay plate is then pinned with 23nL compound with the Kalypsys pintool in columns 5-48. The controls are pinned as follows: column 1 two-fold dilutions of 2M NEM in duplicate; column 2 2M NEM (final concentration 38.2mM); column 3&4 DMSO. The assay plate is incubated at RT for 30min. Subsequently, 1.5uL of 100nM (25nM final) Ub-CHOP2 and 1.5uL of 100nM (25nM final) Reporter Substrate (both stored on ice and protected from light) were dispensed into the plate using the Kalypsys dispenser. Plates were read after 60min RT incubation on a ViewLux (Perkin Elmer) plate reader using the following wavelengths Ex 485nm /Em 531nm. Data were normalized to the to AC100 inhibition (NEM). Concentration-response curves were fitted to the normalized data and the concentration-response curves were then classified based on curve quality (r2), response magnitude and degree of measured activity. The time zero reading was used to flag fluorescence artifacts. Keywords: ubiquitination, deubiquitination, proteases, profluorescent, MLSMR, MLPCN, NIH Roadmap, qHTS, NCGC
`Cc1[nH]c2ccccc2c1C(c1ccccn1)c1c(C)[nH]c2ccccc12`: the “activity change, negative = inhibition” value was -0.144%.

For `CCCNC(=O)NCc1ccc(N2CCCC2=O)cc1`, the “activity change, negative = inhibition” value was -1.66%.

Take `Cc1ccc(-c2cc(-c3ccc(C)cc3)[n+](-c3ccc(C(=O)[O-])cc3)c(-c3ccc(C)cc3)c2)cc1`: the “activity change, negative = inhibition” value was -2.45%.

Consider `CC(C)CCn1c(CN2CCN(C(=O)c3ccco3)CC2)nc2c1c(=O)n(C)c(=O)n2C`, for which the “activity change, negative = inhibition” value was -4.33%.

In the case of `COc1ccc(N(C(=O)C(C)C)S(=O)(=O)c2ccc(Cl)cc2)cc1`, the “activity change, negative = inhibition” value was 0.439%.

As to `Cc1c(NC(=O)C2CCCN2S(=O)(=O)c2ccc(Cl)cc2)c(=O)n(-c2ccccc2)n1C` (stereo not given), the “activity change, negative = inhibition” value is 7.2%.

In the case of `OCCN(Cc1ccccc1)c1ncnc2sccc12`, the “activity change, negative = inhibition” value is 5.49%.

As for `COc1ccc(C(=O)Nc2ccc(N3CCCC3)cc2)cc1OC`, the “activity change, negative = inhibition” value was 1.15%.

As to `CCOC(=O)N1CCN(CC(=O)n2c(C)c(C)c3ccccc32)CC1`, the “activity change, negative = inhibition” value is -2.29%.

Consider `Cc1noc(/C=C/NCc2cccnc2)c1S(=O)(=O)N(C)CC(=O)N1CCc2ccccc21`, for which the “activity change, negative = inhibition” value was 0.283%.

Consider `c1coc(CNc2nc(-c3cccs3)cs2)c1`, for which the “activity change, negative = inhibition” value is -2.65%.

Take `Cc1cc(NC(=O)COC(=O)CCCOc2ccc(Cl)cc2C)no1`: the “activity change, negative = inhibition” value was -1%.

With `C=CC[C@H](CC(=O)N[C@H](CO)Cc1ccccc1)C(=O)N[C@@H](COC(=O)[C@@H](CC=C)CC(=O)OC(C)(C)C)Cc1c[nH]c2ccccc12`, the “activity change, negative = inhibition” value was -11.8%.

On to `CCOc1ccccc1N1C(=O)CC(Nc2ccc(N3CCOCC3)cc2)C1=O` (stereo not given), for which the “activity change, negative = inhibition” value is -2.19%.

Turning to `Cc1c(C(=O)Nc2ccc3c4c(cccc24)CC3)cccc1[N+](=O)[O-]`, the “activity change, negative = inhibition” value was 1.37%.

In the case of `CCCCNC(=O)Nc1ccccc1C(=O)NCc1ccco1`, the “activity change, negative = inhibition” value was -4.43%.

`CCC(=O)c1ccc(OCC(=O)NC2CCN(Cc3ccccc3)CC2)cc1`: the “activity change, negative = inhibition” value is 1.54%.

Consider `COc1cc(C2C(C#N)=C(N)Oc3c2ccc2ccccc32)ccc1OCC(=O)Nc1cccc(C)c1` (stereo not given), for which the “activity change, negative = inhibition” value was -2%.

For `NS(=O)(=O)c1ccc(N=Nc2c(O)c(C(=O)O)cc3ccccc23)cc1`, the Potency was 13.1 µM (active).

As to `NS(=O)(=O)c1ccc(NC(=O)CN2CCCCC2)cc1`, the “activity change, negative = inhibition” value is -1.04%.

With `C=CC[C@@H](CC(=O)N(CCO)Cc1ccccc1)C(=O)NCCOC(=O)[C@H](CC=C)CC(=O)OC(C)(C)C`, the “activity change, negative = inhibition” value is -0.238%.

With `O=C(Nc1ccc(N2CCCC2)c(Cl)c1)c1ccc(Br)o1`, the “activity change, negative = inhibition” value is 4.08%.

On to `CCc1cc2c(=O)c(-c3nc4ccccc4n3C)coc2c(CN2CCCCC2C)c1O` (stereo not given), for which the “activity change, negative = inhibition” value is 0.458%.

For `C#CCOCCOCCOCCNc1nc(N2CCN(C(=O)CCCCCCCCCCNC(=O)Cn3cc(C[C@@H](C)O)nn3)CC2)nc(N2CCN(C(=O)CCCCCCCCCCNC(=O)[C@@H]([C@H](C)CC)n3cc(CCCCCN)nn3)CC2)n1`, the Potency is 11.7 µM (active).

With `O=C1OC[C@@H]2CCCN2C(=O)[C@@H](CC(=O)N(CCO)Cc2ccccc2)C/C=C\C[C@@H]1Cc1ccc(F)cc1`, the “activity change, negative = inhibition” value is 2.66%.

On to `CCCCCCCCCC[N+](C)(C)CC/C=C1/c2ccccc2Sc2ccc(Cl)cc21`, for which the Potency is 13.1 µM (active).

Turning to `CCC(C)c1ccc(O)c(N)c1` (stereo not given), the “activity change, negative = inhibition” value was 6.58%.

Regarding `CC1(C)CC(=O)C2=C(C1)NCN(CCCN1CCOCC1)C2`, the “activity change, negative = inhibition” value was 0.351%.

Turning to `CC(C)(C)[C@H]1COC(=O)[C@@H](Cc2ccc(F)cc2)C/C=C\C[C@@H](CC(=O)N[C@@H](CO)Cc2ccccc2)C(=O)N1`, the “activity change, negative = inhibition” value was 1.41%.

Regarding `CCn1nc(C(=O)N[C@@H](CCSC)c2nc3ccccc3[nH]2)c2ccccc2c1=O`, the “activity change, negative = inhibition” value was -1.26%.

In the case of `Cc1ccc(NC(=O)Cn2nc(C)c3ccccc3c2=O)cc1F`, the “activity change, negative = inhibition” value was 0.67%.

For the molecule `Cc1cnc(N)c2c(=O)oc3ccccc3c12`, the “activity change, negative = inhibition” value was 5.48%.

In the case of `CSc1ncccc1C(=O)OCC(=O)N1CCOCC1`, the “activity change, negative = inhibition” value is -1.33%.

With `O=C(CCn1c(=O)c2ccccc2n(Cc2ccccc2)c1=O)NCc1ccc2c(c1)OCO2`, the “activity change, negative = inhibition” value is -12.1%.

`O=C(OCc1nc2ccccc2[n+]([O-])c1C(=O)c1ccccc1)c1cccs1`: the “activity change, negative = inhibition” value is -4.32%.

Turning to `COc1cc(C(O)P(=O)(OC(C)C)c2ccc(N(C)C)cc2)cc(OC)c1OC` (stereo not given), the “activity change, negative = inhibition” value was 5.9%.

For `CCc1cc(C(=O)N=Nc2c(O)[nH]c3ccc([N+](=O)[O-])cc23)c2ccccc2n1`, the Potency was 14.7 µM (active).

On to `COc1ccc(NC(=O)CSc2nc3sc(C)cc3c(=O)n2C)c(OC)c1`, for which the “activity change, negative = inhibition” value was -4.17%.

Consider `Cc1cc(C)n2cc(CSc3nnnn3-c3ccccc3C)nc2n1`, for which the “activity change, negative = inhibition” value is -2.31%.

In the case of `Cc1noc(NS(=O)(=O)c2ccc(N3CC(O)=C(c4ccccc4)C3=N)cc2)c1C`, the “activity change, negative = inhibition” value was 3.36%.
